TexasRed fluor: Total Fluorescence Counterscreen for Inhibitors of the Interaction of Thyroid Hormone Receptor and Steroid Receptor Coregulator 2; TRb/SRC2 Texas Red total fluorescence interference; Potency, µM (titrated, usually from 106 µM); actives 0.29% (n = 280,000); active = well fitted curve in either direction with a large enough effect; inconclusive = small, poorly fitted or top-dose-only effect
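Human TRβ ligand-binding domain (0.6 uM) and Texas Red SRC2 peptide (20 nM) in Tris buffer with 1 uM T3 and 5% DMSO were incubated with pinned compound for 5 hr at ambient temperature. Total fluorescence was computed as S + 2P (555/632 nm).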
Tau FP inhib: qHTS for Inhibitors of Tau Fibril Formation, Fluorescence Polarization; K18 P301L tau heparin fibrillization, Alexa594 FP, 6 h; Potency, µM (titrated, usually from 57.7 µM), most hits filed as inhibitors; actives 0.39% (n = 280,000); note: nearly all actives have a fitted effect of over 55% in size
Target sequence (P10636 561-689 P618L limits assumed): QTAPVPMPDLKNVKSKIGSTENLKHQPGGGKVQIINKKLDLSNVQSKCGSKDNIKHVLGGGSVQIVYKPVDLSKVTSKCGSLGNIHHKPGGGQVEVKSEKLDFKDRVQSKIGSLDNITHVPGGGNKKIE
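Steps: dispense K18 P301L tau (15 uM plus 0.24 uM Alexa 594 tracer, final) in pH 7 sodium acetate; add compound; add heparin (20 uM final); incubate 6 hr, 37 C; add ThT (30 uM final); after 1 hr ambient, read FP.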
TRb SRC2 PPI: qHTS for Inhibitors of the Interaction of Thyroid Hormone Receptor and Steroid Receptor Coregulator 2 | TRbeta-SRC2 peptide binding, fluorescence polarization; receptor liganded with 1 µM T3 | AID 1469, 2008 | Thyroid hormone receptor beta (Homo sapiens), P10828 | Potency, µM (series often up to 106 µM), actives largely listed as inhibitors | actives 0.065% (n = 280,000); note: nearly all actives have a fitted effect of over 50% in size
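Human TRb LBD (0.6 uM) plus Texas Red-labeled SRC2 peptide (20 nM), 1uM T3, 5% DMSO, 5 hr at ambient temperature. Decreased polarization (555/632 nm) flags inhibition; data normalized to free and bound peptide controls.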
Tau fluor counter: Counterscreen qHTS for Inhibitors of Tau Fibril Formation, Fluorescence Polarization. tau K18 P301L Alexa594 fluorescence, heparin fibrillization. Potency, µM (titrated, usually from 57.7 µM). actives 0.93% (n = 280,000). AID 1463, 2008; note: nearly all actives have a fitted effect of over 55% in size
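Human tau K18 P301L (15 uM unlabeled, 0.24 uM Alexa 594-labeled) in 100 mM sodium acetate pH 7 with 20 uM heparin, 6 hr at 37 C. ThT 30 uM added, 1 hr ambient; Alexa 594 FP and total fluorescence read at 555/632 nm.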
Tau fibril ThT: qHTS for Inhibitors of Tau Fibril Formation, Thioflavin T Binding. recombinant tau K18 P301L, heparin-induced fibrillization, ThT fluorescence. Potency, µM (top dose mostly 57.4 µM), usual class: inhibitors. actives 2.1% (n = 270,000). AID 1460, 2008; note: nearly all actives have a fitted effect of over 55% in size
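Fibril formation assay: tau K18 P301L at 15 uM with trace Alexa 594 label, heparin inducer 20 uM, pH 7 sodium acetate buffer, 37 C for 6 hr; endpoint ThT signal.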
GoLoco inh red: qHTS Assay for Inhibitors of RGS12 GoLoco Motif Activity (Red Fluorophore). Gai1:RGS12 GoLoco peptide FP, rhodamine, 10 min. Potency, µM (doses to about 61.6 µM), hits mostly inhibitors. actives 0.44% (n = 230,000). Guanine nucleotide-binding protein G(i) subunit alpha-1 (Homo sapiens), P63096; active = well fitted inhibition curve with a large enough effect, not every such curve was filed as active; inactive = no such curve, though single readings can be large or run the other way; note: nearly all actives have a fitted effect of over 30% in size
Target sequence (P63096 whole entry, looked up): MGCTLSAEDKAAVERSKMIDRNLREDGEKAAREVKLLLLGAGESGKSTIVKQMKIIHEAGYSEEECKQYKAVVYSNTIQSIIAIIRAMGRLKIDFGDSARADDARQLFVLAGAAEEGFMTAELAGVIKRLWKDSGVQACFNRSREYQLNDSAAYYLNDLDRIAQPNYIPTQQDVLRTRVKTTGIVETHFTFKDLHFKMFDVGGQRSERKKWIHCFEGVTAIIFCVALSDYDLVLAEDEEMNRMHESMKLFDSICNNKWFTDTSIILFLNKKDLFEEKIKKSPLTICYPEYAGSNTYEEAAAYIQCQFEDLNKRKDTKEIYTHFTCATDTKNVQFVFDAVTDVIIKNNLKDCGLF
Each line names hits and unclear results; the compound was inactive in the other large screens; ! = not active in a repeat; [ ] = another dose, or the depositor's remark. An excerpt weighted towards active compounds, which were near 3.1% of everything screened. Unless noted, calls come from the whole dose curve; as a rule, active = well fitted curve in the direction sought with a large enough effect; inconclusive = small, poorly fitted or top-dose-only effect, or another doubt; inactive = no such curve, though single readings can be large; an effect the other way counts as inactive or inconclusive.

COc1cc(/C=C2\COC/C(=C\c3cc(OC)c(OC)c(OC)c3)C2=O)cc(OC)c1OC	Tau FP inhib inconclusive, Tau fibril ThT 8.91µM
CC(C)CNC(=O)c1ccccc1-c1ccccc1C(=O)O	none
CN(Cc1cc(=O)n2ccsc2n1)Cc1nc2ccccc2c(=O)[nH]1	none
Cc1cccc(OCc2ccc(-c3nc(C#N)c(N4CCN(c5ccccc5)CC4)o3)o2)c1	TexasRed fluor 6310µM[quencher] (no result: GoLoco inh red)
CC(C)CSc1ccccc1NC(=O)c1sc2nc(-c3ccncc3)ccc2c1N	Tau fluor counter 3.2µM[quencher] (no result: GoLoco inh red)
Cc1cc(Cl)ccc1OCCCC(=O)N1CCN(C(=O)c2ccco2)CC1	Tau fibril ThT inconclusive
C=CCN1C(=O)C(O)(CC(=O)c2ccc(N)cc2)c2ccccc21 (centres undefined)	none
N#CC1=C(N)Oc2n[nH]c(-c3cccs3)c2C1c1ccccc1C(=O)O (centres undefined)	none
CC(C)Cn1cc(NC(=O)NCc2ccccc2)c2ccccc2c1=O	TexasRed fluor inconclusive (no result: GoLoco inh red)
O=C1c2cccnc2C(Nc2ccc(Cl)cc2)N1Cc1cccs1 (centres undefined)	none
COc1ccc(-c2nn(C)c3sc(C(=O)Nc4cccc(F)c4)cc23)cc1OC	Tau FP inhib 13µM, Tau fluor counter inconclusive (no result: GoLoco inh red)
O=C1c2ccccc2C(=O)C1c1ccc2ccccc2n1	Tau fibril ThT 2.24µM
CCOC(=O)c1cc(CC)sc1NC(=O)COc1ccccc1C	TexasRed fluor 1.6µM[quencher], TRb SRC2 PPI inconclusive (no result: GoLoco inh red)
CCc1cccc(NC(=O)CCSCCC(=O)Nc2cccc(CC)c2)c1	Tau fluor counter inconclusive
COc1ccc(-c2[nH]c3ccccc3c2SCCNC(=O)c2ccccc2)cc1	none
Cc1ccccc1/C=C/c1cc[n+](C)cc1	GoLoco inh red 22µM
O=C(O)c1cc(-c2ccco2)nc2ccc(Br)cc12	Tau FP inhib inconclusive, Tau fluor counter inconclusive, Tau fibril ThT 16µM!
CCOc1ccc(CCNC(=O)c2nc(-c3cccc(F)c3)n3c2CCCCC3)cc1OCC	TexasRed fluor 63.1µM[quencher] (no result: GoLoco inh red)
O=C(CNc1ccc2ccccc2c1)N/N=C/C=C/c1cccc([N+](=O)[O-])c1	Tau fluor counter 7.08µM[quencher], Tau fibril ThT inconclusive
COc1ccc(CNC(=O)C(C#N)c2nc3ccccc3nc2N2CCCC2)cc1 (centres undefined)	none
CCOc1ccc2[nH]c3c(NCCc4ccc(OC)c(OC)c4)ncnc3c2c1	Tau FP inhib inconclusive, Tau fluor counter 22µM[quencher] (no result: Tau fibril ThT)
C/C(=C\C(=S)Nc1ccccc1)Nc1cccc2ccccc12	Tau fibril ThT inconclusive
O=C(Cc1cnn(-c2ccccc2)c1)c1ccc(O)c(O)c1O	Tau FP inhib inconclusive, Tau fluor counter inconclusive, Tau fibril ThT 14.1µM
Nc1nc(N)c(N=O)c(OCC2CCCCC2)n1	none (no result: Tau FP inhib, Tau fluor counter, Tau fibril ThT, GoLoco inh red)
CN(C)c1ccc(C(CN)c2c[nH]c3ccccc23)cc1 (centres undefined)	Tau fluor counter inconclusive, Tau fibril ThT inconclusive
Fc1cccc(NC(=S)Nc2cccnc2)c1	none
O=C(Nc1cccc(F)c1)c1cccnc1NCCc1ccccc1	Tau FP inhib 18µM, Tau fluor counter inconclusive
CCCOP(=O)(c1ccc(N(C)C)cc1)C(Nc1ccccc1)c1ccc(N(C)C)cc1 (centres undefined)	TexasRed fluor 31.6µM[quencher]
O=C(O)c1ccc(-c2ccc(/C=C3\NC(=O)N(Cc4ccc(Cl)cc4)C3=O)o2)cc1Cl	Tau FP inhib inconclusive, Tau fibril ThT 28µM
CC1(OC(=O)C2CCCC2)C(=O)C=C2C=C(c3ccsc3)OC=C2C1=O (centres undefined)	Tau FP inhib inconclusive, Tau fluor counter inconclusive, Tau fibril ThT 15.8µM
N#Cc1nc(-c2ccccc2)oc1NCCCn1ccnc1	none
O=C(Nn1c(O)c(C=C2N=c3ccccc3=N2)sc1=S)c1cccc(Cl)c1	Tau FP inhib inconclusive, Tau fluor counter 13µM[quencher], Tau fibril ThT inconclusive
COc1ccc(OC)c(Nc2cc(C(=O)NCCCN3CCOCC3)c3ccccc3n2)c1	none
Cc1cc2cc(CNS(=O)(=O)c3ccccc3)ccc2n1C	TexasRed fluor 50.1µM[fluorescent], TRb SRC2 PPI 44.7µM, Tau fibril ThT inconclusive
COc1cccc(OCCNc2cc(N3CCCCC3)ccc2[N+](=O)[O-])c1	Tau fluor counter inconclusive, Tau fibril ThT inconclusive
COc1ccc(OC)c(-c2cc(C3CCN(c4ncccc4[N+](=O)[O-])CC3)[nH]n2)c1	none
Cc1ccccc1OCC(=O)N/N=C1\SCC(=O)N1Cc1ccccc1	none
COc1cc(/C=C(\C#N)c2nc3ccc(C)cc3[nH]2)c([N+](=O)[O-])cc1OC	Tau fluor counter inconclusive, Tau fibril ThT 14µM
COC(=O)c1cnn(-c2ccccc2)c1-n1cccc1C=O	none
COc1cc(CNc2ncnc3c2[nH]c2ccc(C)cc23)cc(OC)c1	Tau fluor counter 16µM[quencher]
CC(C)C(C(=O)Nc1cccnc1)N1C(=O)c2ccccc2C1=O (centres undefined)	none
C=CCNC(=S)NNC(=O)c1ccc(=O)n(Cc2ccc(Cl)cc2Cl)c1	none
Cc1ccc(CNC(=O)CCc2c(C)c3ccc(O)c(C)c3oc2=O)cc1	none (no result: GoLoco inh red)
O=C(Nc1ccc(F)cc1)Nc1nnc(COc2ccccc2F)s1	Tau FP inhib 14µM, Tau fluor counter inconclusive
N#CC1=C2SCN(Cc3ccco3)CN2C(=O)CC1c1c(F)cccc1Cl (centres undefined)	Tau FP inhib inconclusive, Tau fibril ThT 7.1µM
Cc1ccc(Cl)cc1Nc1nc(-c2sc(NC(=O)c3cccc(Cl)c3)nc2C)cs1	Tau fluor counter inconclusive, Tau fibril ThT inconclusive

Bioassay records as filed in PubChem.
